For test [1], the system named is TRPC4 beta (transient receptor potential cation channel C4), mouse. Description: TRPC4 cation channel opening, retest – cell-based, Fluo4 calcium, HEK293 TRPC4beta/mu-opioid, duplicates, 10 µM, confirmation (AID 2426;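 active means fluorescence ratio normalized to control raised more than 50% in primary screen plus both repeat runs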;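 on activation: percent rise of integrated ratio over buffer wells lacking compound which define 0%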). The settings on record: Fluo4 calcium fluorescence, at 10 µM; hits give high values.
The test system of test [2] is transient receptor potential cation channel C4 beta (TRPC4), mouse. Put plainly: TRPC4 cation channel opening, second retest – cell-based, second round, Fluo4, HEK293 TRPC4beta/mu-opioid, 1 µM, confirmation (AID 2461;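 active means primary screen active and over 50% activation in each of two duplicate runs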;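 on activation: 0% = wells without test compound as baseline of integrated fluorescence ratio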). To be noted: Fluo4 calcium fluorescence, at 1 µM; hits give high values.
Test [3] deals with TRPC4 (transient receptor potential cation channel C4 beta), mouse. Description: potentiation of DAMGO EC20 TRPC4 response – cell-based, second round, Fluo-4, HEK293 TRPC4beta/mu-opioid, 1 µM, confirmation (AID 2554;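 active means primary screen hit whose fluorescence ratio, in both repeats, exceeds the weak agonist control mean by 3 SD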). The settings on record: DAMGO EC20, Fluo-4 calcium flux, at 1 µM; hits give high values. For orientation: A change in cytosolic calcium serves as a functional read-out for many receptors and channels.

Test [4] has as its system TRPC4 beta (transient receptor potential cation channel C4), mouse. Put plainly: potentiation of DAMGO EC20 TRPC4 response – cell-based, Fluo-4, HEK293 TRPC4beta/mu-opioid, confirmation (AID 2555;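 active means primary screen hit whose calcium fluorescence ratio, in both repeats, exceeds the weak agonist control mean by 3 SD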). To be noted: DAMGO EC20, Fluo-4 calcium flux, at 10 µM; hits give high values.
Test [5] has as its target Short transient receptor potential channel 4 (Mus musculus) (UniProt Q9QUQ5). Put plainly: blockers of DAMGO-evoked TRPC4 calcium flux – cell-based, Fluo4, HEK293 TRPC4beta/mu-opioid, confirmation (AID 2636;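 active means calcium signal cut by more than 3 SD below the full-agonist control yet still positive, in both repeats and the earlier primary screen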). To be noted: at 10 µM; hits give high values.
Test [6] has the same target. Put plainly: blockers of DAMGO-evoked TRPC4 calcium flux – cell-based, second round, Fluo4, HEK293 TRPC4beta/mu-opioid, 1 µM, confirmation (AID 2637;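 active means calcium signal ratio cut to more than 3 SD under the fully stimulated control mean yet still positive, in both repeats and the primary screen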). The settings on record: at 1 µM; hits give high values.
Test [7] has the same target. Put plainly: calcium entry via TRPC4 opening agents – cell-based, HEK293 TRPC4/mu-opioid, Fluo-4 calcium, dose response (AID 434937;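 active means primary screen activator hit with a dose response curve and TRPC4 channel activation at any tested dose; inactive means no activation, no dose response, or not a primary hit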).
For test [8] the target is unchanged. Put plainly: block of DAMGO-driven TRPC4 calcium entry – cell-based, HEK293 TRPC4/mu-opioid, Fluo-4 calcium, dose response (AID 434942).
Test [9] has as its target Short transient receptor potential channel 6 (Mus musculus) (UniProt Q61143). Put plainly: TRPC6 blockade by TRPC4 inhibitor hits – cell-based, HEK293, membrane potential dye, duplicate, selectivity assay for TRPC4 inhibitor project, confirmation (AID 434948;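 active means active in primary screen and both duplicates, each dropping signal beyond three positive-control SD with fluorescence still positive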). The settings on record: HEK293 TRPC6, membrane potential dye fluorescence, at 10 µM, stimulated with maximal-effect acetylcholine; hits give high values.

Test [10] has the same target. Description: TRPC6 opening by TRPC4 activator hits – cell-based, HEK293, membrane potential dye, duplicate, selectivity assay for TRPC4 activator project, confirmation (AID 434950;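 active means membrane potential signal rise above negative control mean plus 3 SD in both duplicates, also active in the earlier TRPC4 screen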;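 on activation: 0% = buffer only wells and 100% = acetylcholine maximal-effect wells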). The settings on record: HEK293 TRPC6, membrane potential fluorescence, at 10 µM; activation: hits give high values; outcome: activation.
For test [11] the target is unchanged. Put plainly: positive modulators of mouse TRPC6 channel – HEK293 cells, membrane potential dye, duplicate, selectivity assay for TRPC4 potentiator project, confirmation (AID 434952;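 active means compound raising the membrane signal above positive-control mean plus 3 SD in both repeats, and a primary screen hit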). To be noted: HEK293 TRPC6, membrane potential dye fluorescence, at 10 µM, maximal acetylcholine added after compound; hits give high values.
Test [12] concerns the target Short transient receptor potential channel 4 (Mus musculus) (UniProt Q9QUQ5). Put plainly: calcium flux activators in TRPC4/5HT1a cells, counter-screen for TRPC4 activator project, cell-based, second counter screen, HEK293 TRPC4/5HT1a, Fluo-4 (AID 434977;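 active means calcium signal rise above buffer-control mean plus 5 SD in both duplicates, and also a hit in the primary screen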;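 on activation: plate controls were assay buffer for no effect and maximal serotonin response for full effect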). To be noted: Fluo-4 calcium flux, at 10 µM; hits give high values.
Test [13] in a line: serotonin-gated TRPC4 signal block – cell-based, second counter screen, HEK293 TRPC4/5HT1a, Fluo-4, counter-screen for TRPC4 inhibitor project, confirmation (AID 434978;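 active means primary screen active whose calcium signal fell more than 3 SD beyond the full-serotonin control mean in both duplicate plates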;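 further: serotonin given first at submaximal then at maximal dose after compound preincubation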). The settings on record: Fluo-4 calcium flux, at 10 µM, serotonin added to trigger calcium flux; hits give high values. (In general: A counterscreen serves to expose hits that act by an unwanted route or on another target.)

For test [14], the system named is TRPC4 (mouse), co-expressed with 5HT1a in HEK293. Description: enhancement of serotonin-evoked TRPC4 response – cell-based, second counter screen, HEK293 TRPC4/5HT1a, Fluo-4, counter-screen for TRPC4 potentiator project, confirmation (AID 434979;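 active means signal rise over 3 SD above mean of control wells given weak agonist, in both repeats and first screen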). To be noted: Fluo-4 calcium flux, at 10 µM, serotonin added at its EC20 dose; hits give high values.
Test [15] is described as follows: nonspecific calcium rise without TRPC4 – cell-based, HEK293 mu-opioid receptor line, counter-screen for TRPC4 activator project, confirmation (AID 449723;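 active means hit in primary screen, with calcium signal over 5 SD above buffer well mean in both duplicates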;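 further: counter screen cells carry the mu-opioid receptor alone and lack TRPC4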). To be noted: HEK293 mu-opioid cells, Fluo-4 calcium fluorescence, at 10 µM; hits give high values.
Test [16] is described as follows: nonspecific potentiation of DAMGO calcium response – cell-based, HEK293 mu-opioid receptor line, counter-screen for TRPC4 allosteric potentiator project, confirmation (AID 449724;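 active means calcium signal rise more than 3 SD above the low-dose agonist control mean, in both duplicate plates and the primary screen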). To be noted: HEK293 mu-opioid receptor cells, Fluo-4 calcium flux, at 10 µM, compound added before EC20 DAMGO stimulus; hits give high values.
In test [17] the target is Short transient receptor potential channel 4 (Mus musculus) (UniProt Q9QUQ5). Description: potentiation of DAMGO-evoked TRPC4 calcium signal – cell-based, HEK293 TRPC4/mu-opioid, Fluo-4 calcium, EC20 DAMGO, dose response (AID 434941;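 active means earlier screen potentiator hit that boosts the TRPC4 ion channel at some dose, with a dose response; inactive means no potentiation, no dose response, or not a prior hit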;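 further: calcium entry triggered by an EC20 dose of DAMGO at the co-expressed mu-opioid receptor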).
Short transient receptor potential channel 4 (Mus musculus), sequence (Q9QUQ5 whole entry, looked up): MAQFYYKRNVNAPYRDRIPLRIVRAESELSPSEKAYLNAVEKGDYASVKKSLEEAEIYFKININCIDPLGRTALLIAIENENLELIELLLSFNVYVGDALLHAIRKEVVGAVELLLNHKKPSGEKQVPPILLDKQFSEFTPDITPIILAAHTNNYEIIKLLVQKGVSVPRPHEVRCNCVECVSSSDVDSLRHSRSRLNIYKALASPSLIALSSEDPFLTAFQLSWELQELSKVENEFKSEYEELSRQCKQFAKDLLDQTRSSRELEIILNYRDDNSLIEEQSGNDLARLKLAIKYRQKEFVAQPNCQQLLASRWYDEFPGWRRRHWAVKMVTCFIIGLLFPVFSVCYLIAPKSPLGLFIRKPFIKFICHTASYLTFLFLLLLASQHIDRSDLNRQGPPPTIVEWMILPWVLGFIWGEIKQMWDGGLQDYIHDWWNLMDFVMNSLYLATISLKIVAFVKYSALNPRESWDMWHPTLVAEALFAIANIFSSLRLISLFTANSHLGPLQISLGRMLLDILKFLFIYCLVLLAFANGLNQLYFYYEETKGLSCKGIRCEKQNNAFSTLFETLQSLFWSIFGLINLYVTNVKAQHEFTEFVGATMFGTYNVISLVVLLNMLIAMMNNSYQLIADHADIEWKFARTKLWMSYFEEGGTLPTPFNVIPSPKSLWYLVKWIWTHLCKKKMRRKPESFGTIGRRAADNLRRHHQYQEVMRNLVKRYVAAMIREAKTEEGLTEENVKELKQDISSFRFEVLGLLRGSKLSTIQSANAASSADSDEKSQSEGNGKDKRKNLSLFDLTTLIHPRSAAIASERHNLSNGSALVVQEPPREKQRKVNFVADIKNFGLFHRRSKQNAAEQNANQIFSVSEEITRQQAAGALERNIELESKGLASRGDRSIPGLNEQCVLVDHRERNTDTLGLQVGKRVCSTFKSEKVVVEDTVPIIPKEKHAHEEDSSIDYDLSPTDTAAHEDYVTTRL

For some of these results: Measured potencies and affinities stand elsewhere. Calls of active or inactive are those of the source.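 How the source made its calls, unless noted: active means primary screen inhibitor hit that blocks the TRPC4 channel at some tested dose, yielding a dose curve; inactive means the rest.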

Short transient receptor potential channel 6 (Mus musculus), sequence (Q61143 whole entry, looked up): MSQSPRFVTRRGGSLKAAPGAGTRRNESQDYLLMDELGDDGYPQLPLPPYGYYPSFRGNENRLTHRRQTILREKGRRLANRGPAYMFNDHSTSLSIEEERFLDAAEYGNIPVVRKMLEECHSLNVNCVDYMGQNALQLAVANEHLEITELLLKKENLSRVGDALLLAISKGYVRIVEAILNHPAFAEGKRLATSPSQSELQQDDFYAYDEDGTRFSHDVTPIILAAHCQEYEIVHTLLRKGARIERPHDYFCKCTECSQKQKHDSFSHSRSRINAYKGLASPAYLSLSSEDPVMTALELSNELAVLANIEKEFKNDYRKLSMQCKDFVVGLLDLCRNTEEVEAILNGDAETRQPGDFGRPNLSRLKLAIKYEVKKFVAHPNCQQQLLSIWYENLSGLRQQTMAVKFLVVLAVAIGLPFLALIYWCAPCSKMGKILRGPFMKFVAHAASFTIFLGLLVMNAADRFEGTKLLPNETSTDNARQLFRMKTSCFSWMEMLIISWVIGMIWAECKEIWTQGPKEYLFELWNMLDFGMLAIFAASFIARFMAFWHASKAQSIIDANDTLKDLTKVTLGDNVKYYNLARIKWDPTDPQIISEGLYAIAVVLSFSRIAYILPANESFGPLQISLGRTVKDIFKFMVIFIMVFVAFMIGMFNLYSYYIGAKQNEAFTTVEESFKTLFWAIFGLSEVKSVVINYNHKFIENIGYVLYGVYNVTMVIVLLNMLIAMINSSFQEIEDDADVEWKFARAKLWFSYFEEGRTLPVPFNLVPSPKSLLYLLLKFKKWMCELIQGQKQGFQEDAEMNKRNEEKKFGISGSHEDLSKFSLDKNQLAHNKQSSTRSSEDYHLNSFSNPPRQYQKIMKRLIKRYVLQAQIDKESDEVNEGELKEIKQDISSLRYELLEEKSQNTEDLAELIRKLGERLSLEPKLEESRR

For `O=[N+]([O-])c1cc(C(F)(F)F)ccc1NC1CCN(Cc2ccccc2)C1` (configuration not stated), the outcome in test [1], in test [2], in test [3], in test [4], in test [5] and in test [6] was inactive. Further, the result in [7], in test [8], in test [9], in test [10], in test [11] and in [12] was inactive. The result in [13], in test [15] and in test [16] was inactive. In [14], the potentiation was 23.9% (active).

In the case of `Cc1csc2c(N3CCN(C(=S)Nc4ccc(C(F)(F)F)cc4)CC3)ncnc12`, the activation is 102% (active) in test [1], 55% (active) in test [2] and 48.2% (active) in [12]. The outcome in [3], in test [4], in test [5], in test [6], in [17] and in test [8] was inactive. In addition, the compound was called inactive in test [9], in test [10], in test [11], in [13], in test [14] and in [15]. For the same compound, in [16], the outcome was inactive.

As for `O=C(NCc1ccccc1)C1=C[C@H](c2ccc(C(F)(F)F)cc2)C[C@H](OCc2ccc(CO)cc2)O1`, the outcome in [1], in test [2], in [3], in test [5], in test [6] and in test [7] was inactive. Also, the outcome in test [8], in [9], in test [10], in test [11], in test [12] and in test [13] was inactive. Also, the result in [15] and in test [16] was inactive. Further, the values for the potentiation in test [4] and in [14] were 51% (active) and 111% (active), respectively.

`CCCCCCn1c(N2CCN(c3ccccc3)CC2)nc2c1c(=O)n(C)c(=O)n2C`: the result in test [1], in [2], in [5], in [6], in test [7] and in test [8] was inactive. Besides, the compound was called inactive in test [9], in test [10], in test [11], in test [12], in [13] and in [15]. In addition, in [16], the result was inactive. For the same compound, the potentiation is 9% (active) in [3], 117% (active) in [4] and 81% (active) in [14].

For `O=C(O)c1ccc(-c2ccc(/C=N/Nc3ccc([N+](=O)[O-])cc3)o2)cc1`, the activation in [1] is 120% (active); in test [10], 442% (active); in test [12] it was 111% (active); in test [15] it was 106% (active). The outcome in [2], in [3], in test [5], in [6], in test [17] and in [8] was inactive. Besides, the compound was classed as inactive in [9], in test [11], in [13], in test [14] and in [16]. Further, in test [4], the potentiation is 11% (active).

Turning to `Cc1cccc(Cc2c(C)nc3c(C(=O)NCc4ccco4)cnn3c2C)c1`, the result in test [1], in [2], in [3], in [4], in test [5] and in test [6] was inactive. In addition, the result in test [7], in test [8], in test [9], in test [10], in [11] and in [12] was inactive. In addition, the result in test [13], in test [15] and in test [16] was inactive. The potentiation in test [14] is 58.9% (active).

Consider `CCCCn1c(SCC(=O)N2c3ccccc3Sc3ccccc32)nc2c1c(=O)n(C)c(=O)n2C`, for which the result in test [1], in [2], in test [5], in test [6], in test [7] and in test [8] was inactive. For the same compound, the compound was classed as inactive in test [9], in [10], in test [11], in test [12], in test [13] and in [15]. Also, in test [16], the outcome was inactive. The results for the potentiation in test [3], in [4] and in test [14] were 8% (active), 97% (active) and 93.4% (active), respectively.
